Screening data as filed in PubChem BioAssay.
Shown are actives, neighbours in structure and some others; about 12% of the full set was active somewhere.
Pf growth 48h – P. falciparum growth inhibition at 48 hours (one generation); P. falciparum luciferase growth in erythrocytes, 48 h; Potency, µM (titrated, usually from 28.7 µM), for inactives: at the highest dose activity change, negative = inhibition, hits mostly inhibitors; actives 5.9% (n = 310,000); AID 504832; also: % is scaled to controls: 0 for no effect and ±100 for the full control effect
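First compound was added to culture medium, then infected red cells at 0.1% parasitemia and 2% hematocrit (final). After incubation at 37 C under 5% CO2, luciferase detection reagent was dispensed and light output recorded.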
NS1 inh – influenza NS1 inhibition | Potency, µM (top dose mostly 46.1 µM), for the others: at the top dose activity, positive = more growth | actives 0.4% (n = 270,000) | AID 2326; calls by dose curve; also: actives are rising curves; nearly all actives have a fitted effect of over 50% in size
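Recovery from NS1-induced slow growth read by OD600 in budding yeast switched to galactose assay medium (pH 6.0, -URA) at 1:100 dilution. Compound 23 nl per well; the matching strain lacking NS1 serves as control.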
HCV inh – blocks hepatitis C virus; Huh7.5.1 HCVcc-Cre infection, luciferase reporter, 44 h; Potency, µM (highest dose often 41.8 µM), inactives show top-dose activity change, negative = inhibition, hits mostly inhibitors; actives 3.4% (n = 340,000); AID 651820; also: % is scaled to controls: 0 for no effect and ±100 for the full control effect
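Antiviral activity was scored by luciferase reporter output from cells infected with HCVcc-Cre (~0.5 moi) in presence of compound, 44 h infection period, cells seeded 1,000/well 4 h prior.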
AMA1 RON2 block – AMA1-RON2 (P. falciparum) interaction inhibition | AlphaScreen AMA1-biotinylated RON2 peptide binding | Potency, µM (highest dose often 58.2 µM), for inactives: at the highest dose activity change, negative = inhibition, hits mostly inhibitors | actives 0.2% (n = 360,000) | AID 720542;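 also: 0% = vehicle wells and -100% = peptide control; nearly all actives have a fitted effect of over 45% in size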
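AMA1 (3D7) with his tag at 25 nM final met compounds first, then biotinylated RON2 peptide at 25 nM; detection used donor plus acceptor beads, 10 µg/mL apiece, read by AlphaScreen after 30 min at room temperature.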
Pf growth 96h – P. falciparum growth inhibition at 96 hours; AID 504834; P. falciparum luciferase reporter growth, 96 h; Potency, µM (highest dose often 28.7 µM), without a hit: at the highest dose activity change, negative = inhibition, actives largely listed as inhibitors; actives 6.9% (n = 320,000); also: % is scaled to controls: 0 for no effect and ±100 for the full control effect
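Compounds incubated with erythrocytes infected by luciferase-expressing P. falciparum (2% hematocrit, 0.05% parasitemia final) for 96 hours, 37 C in 5% CO2. Growth inhibition scored as decreased luciferase luminescence.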
SARS PLP yeast – inhibitors of SARS-CoV papain-like protease in yeast | S. cerevisiae expressing SARS-CoV PLpro, growth rescue | Potency, µM (top dose mostly 32.9 µM), without a hit: at the top dose activity, positive = growth rescue, actives largely listed as activators | actives 0.19% (n = 330,000) | AID 485353; calls by dose curve; also: 0% is about no effect; nearly all actives have a fitted effect of over 55% in size
Numbers without * were called inactive; u = inconclusive; x = no result shown; [ ] = remark or other dose. Unless noted, calls follow the shape of the dose curve; as a rule, active = well fitted curve in the direction sought with a large enough effect; inconclusive = small, poorly fitted or top-dose-only effect, or another doubt; inactive = no such curve, though single readings can be large; an effect the other way counts as inactive or inconclusive. Potency is read from the fitted curve at half-maximal effect.

SMILES	Pf growth 48h	NS1 inh	HCV inh	AMA1 RON2 block	Pf growth 96h	SARS PLP yeast
COCCCNC(=O)c1ccc(N2CCCC2)c(NS(=O)(=O)c2ccc(C)cc2)c1	u	-15%	-4%	-2%	10%	2%
COc1ccc(-c2nsc(SCC(=O)Nc3cc(C)on3)n2)cc1	5.9µM*	-5%	u	23%	u	1%
O=C(CC1N=C2c3ccccc3N=C(SCc3ccc(Cl)cc3)N2C1=O)NCc1ccco1 (stereo unspecified)	3.3µM*	9%	u	-12%	x	0%
Cc1ccc(S(=O)(=O)Nc2ccc3nc(N)sc3c2)cc1	-12%	-3%	13µM*	-6%	x	6%
CCOc1ccc(-c2nnc(SCC(=O)O)n2Cc2ccccc2)cc1	20%	17%	14%	-7%	0.93µM*	3%
COc1cc(C(=O)O[C@H]2CC(C)=CC[C@@]3(C)CC[C@@](O)(C(C)C)[C@H]23)ccc1O	u	6%	21%	-8%	u	-5%
C=CCN(CC(O)c1cccc([N+](=O)[O-])c1)C(C)CCc1ccccc1 (stereo unspecified)	1.5µM*	-6%	7%	-28%	u	0%
COc1ccc(C(CNC(=O)c2ccccc2SC)N(C)C)cc1 (stereo unspecified)	4%	x	3%	-3%	0%	0%
O=C(NCCC1=CCCCC1)C1CCC(CNc2c(N3CCCC3)c(=O)c2=O)CC1 (stereo unspecified)	u	2%	36%	1%	u	2%
CCOC(=O)C1CCCN(C(=O)c2cn(C)c(=O)c3cc(OC)c(OC)cc23)C1 (stereo unspecified)	-7%	-4%	-8%	-1%	6.6µM*	30%
O=C(NN=Cc1c(O)ccc2ccccc12)c1ccc2c(c1)OCO2	x	x	5µM*	79%	x	1%
COc1cccc(-c2cc(C(=O)Nc3cc(C)n(Cc4ccc(Cl)cc4)n3)no2)c1	10µM*	0%	6.3µM*	3%	22%	-7%
C=CCn1c(SCc2cc(=O)n3ccsc3n2)nc2ccccc2c1=O	3%	x	-2%	0%	14%	-1%
COc1cc(C(=O)Nc2cc(C)ccn2)ccc1OCC(=O)N1CCOCC1	47%	-12%	-2%	9%	64%	-1%
CC(C)c1ccc(O)c(NC(=S)NC(=O)c2ccc3c(c2)OCO3)c1	u	-27%	u	92%	u	26%
COc1ccc(CCN2C(=O)CSC2=Nc2ccc(C(C)C)cc2)cc1OC	10µM*	5%	-77%	u	u	-1%
COc1ccccc1NC(=O)C(C)NC(c1ccccc1)c1ccccc1 (stereo unspecified)	13µM*	-8%	u	8%	8.3µM*	4%
C(=N\Nc1nc2ccccc2[nH]1)/c1ccc2c(c1)OCO2	0.47µM*	x	-21%	1%	u	0%
Cc1ccc(S(=O)(=O)/N=C/c2ccc(N(C)C)cc2)cc1	-1%	-26%	39%	-7%	2%	-18%
C=CCN1C(=O)C(CC(=O)Nc2ccc(OCCC)cc2)N(CCCN2CCN(Cc3ccccc3)CC2)C1=S (stereo unspecified)	u	x	10µM*	u	u	-4%
CNCCC=C1c2ccccc2C=Cc2ccccc21	x	x	u	-13%	x	x
O=C(O)CCS(=O)(=O)c1cc(Br)cc2c1N(C(=O)C1CC1)CC2	u	x	26%	u	u	0%
O=C(COc1ccccc1)Nc1cccc(-c2nc3cc4ccccc4cc3[nH]2)c1	117%	-92%	7.1µM*	4%	14%	-30%
CC(C)(C)SCCNC(=O)/C=C/c1ccccc1	u	1%	-9%	0%	10µM*	-1%
Cc1ccc2nc(NC(=O)CN(C)S(=O)(=O)c3ccc(Br)s3)sc2c1	x	-50%	u	-7%	9.3µM*	5%
SMILES	Pf growth 48h	NS1 inh	HCV inh	AMA1 RON2 block	Pf growth 96h	SARS PLP yeast
CCCCC(=O)NC(=S)Nc1cccc(C(=O)O)c1	34%	0%	2%	-25%	u	-1%
CC(C)Oc1ccc(C(=O)OCC(=O)c2ccc[nH]2)cc1	x	x	7%	-2%[11.6 µM]	x	-5%
CC(C)(C)OC(=O)N1CCCC(C(=O)Nc2cccc(C(=O)NCCCc3ccccc3)c2)C1 (stereo unspecified)	x	x	u	-1%	x	x
Nc1cccc2cccc([N+](=O)[O-])c12	x	x	19%	u	x	x
CCCCNC(=O)c1onc(CSc2ccccc2CC)c1C(=O)O	u	19%	14%	0%	u	1%
c1ccc(CCNc2ncnc3sccc23)nc1	124%	-4%	u	45%	239%	-15%
COc1ccccc1NC(=O)c1coc(=O)c(Br)c1	15%	0%	6%	-15%	24%	-4%
Cc1ccc(-c2cc(C(=O)NCCCN3CCCC3)c3ccccc3n2)cc1C	5.2µM*	5%	22µM*	-5%	u	0%
OCCN1CCN(CC/C=C2/c3ccccc3Sc3ccc(Cl)cc32)CC1	10µM*	x	11µM*	u	9.3µM*	x
COc1cc(-c2cc3nc4ccccc4n3c(N)c2C#N)cc(OC)c1OC	38%	-47%	-19%	12%	u	-6%
Cc1nn(C)cc1CN1CCC(CO)(CCOc2ccccc2)CC1	35%	3%	8%	0%	u	-2%
Cc1ccc2[nH]c(=O)c(CN(Cc3ccc4c(c3)OCO4)Cc3nnnn3C3CCCC3)cc2c1	10µM*	4%	u	-29%	-1%	x
CCOP(=O)(OCC)c1nc(-c2ccccc2)oc1NCc1ccccc1	7.4µM*	-50%	-6%	4%[11.6 µM]	2.6µM*	-7%
CCCCCCCSc1cc(OC)c(CCN(C)C)cc1OC	u	10%	u	u	4.7µM*	-21%
COCCN(C(=O)c1snc(C(N)=O)c1N)C(C(=O)NC1CCCCC1)c1ccc(F)cc1 (stereo unspecified)	-6%	-15%	-5%	-5%	u	1%
COc1ccccc1-n1cnc2c(c1=O)c1nc3ccccc3nc1n2-c1ccc(C)c(C)c1	u	17%	7.9µM*	0%	10µM*	-31%
CN1CCN(c2ccc(C(F)(F)F)cc2NC(=O)Nc2ccccc2)CC1	x	-3%	u	4%	1.5µM*	8%
O=C(N/N=C/c1ccc([N+](=O)[O-])o1)c1cn(-c2ccccc2)nc1-c1ccccc1	u	-3%	u	12%	u	18%
